# From PubChem BioAssay
# gsp antag: qHTS for Antagonists of gsp, the Etiologic Mutation Responsible for Fibrous Dysplasia/McCune-Albright Syndrome: qHTS | gsp-mutant cells, cAMP HTRF, 30 min | Potency, µM (series often up to 76.9 µM), for the others: at the highest dose activity change, negative = inhibition, actives largely listed as inhibitors | 340,000 compounds, 0.4% hits | AID 624288, 2012; calls by dose curve; cell line not stated here;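 further: intracellular cAMP measured with PDE inhibitor Ro 20-1724 present during compound exposure; potency means the concentration at half of the fitted maximal effect; on the % scale 0 is the no-effect control and ±100 the full control effect; nearly all actives have a fitted effect of over 65% in size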
#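 HTRF cAMP read-out (cAMP-d2 plus anti-cAMP antibody-K in lysis buffer, 30 min RT). Before lysis, cells are exposed to compounds with […] for 30 min at 37C in DPBS containing Ca/Mg, BSA and Tween 20.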
# RXFP1 ag: qHTS Assay for Agonists of the Relaxin Receptor RXFP1 | Relaxin receptor 1 (Homo sapiens), Q9HBX9 | HEK293T-RXFP1 cAMP TR-FRET, 30 min; response scale: percent of porcine relaxin response, buffer zero | Potency, µM (top dose mostly 57.5 µM), without a hit: at the top dose activation, usual class: activators | 370,000 compounds, 0.3% hits | AID 2676, 2010; active means well fitted activation curve with a large enough effect; inconclusive means small, poorly fitted or top-dose-only effect; further: potency means the concentration at half of the fitted maximal effect; on the % scale 0 is the no-effect control and ±100 the full control effect; nearly all actives have a fitted effect of over 60% in size
# Target sequence (Q9HBX9 whole entry, looked up): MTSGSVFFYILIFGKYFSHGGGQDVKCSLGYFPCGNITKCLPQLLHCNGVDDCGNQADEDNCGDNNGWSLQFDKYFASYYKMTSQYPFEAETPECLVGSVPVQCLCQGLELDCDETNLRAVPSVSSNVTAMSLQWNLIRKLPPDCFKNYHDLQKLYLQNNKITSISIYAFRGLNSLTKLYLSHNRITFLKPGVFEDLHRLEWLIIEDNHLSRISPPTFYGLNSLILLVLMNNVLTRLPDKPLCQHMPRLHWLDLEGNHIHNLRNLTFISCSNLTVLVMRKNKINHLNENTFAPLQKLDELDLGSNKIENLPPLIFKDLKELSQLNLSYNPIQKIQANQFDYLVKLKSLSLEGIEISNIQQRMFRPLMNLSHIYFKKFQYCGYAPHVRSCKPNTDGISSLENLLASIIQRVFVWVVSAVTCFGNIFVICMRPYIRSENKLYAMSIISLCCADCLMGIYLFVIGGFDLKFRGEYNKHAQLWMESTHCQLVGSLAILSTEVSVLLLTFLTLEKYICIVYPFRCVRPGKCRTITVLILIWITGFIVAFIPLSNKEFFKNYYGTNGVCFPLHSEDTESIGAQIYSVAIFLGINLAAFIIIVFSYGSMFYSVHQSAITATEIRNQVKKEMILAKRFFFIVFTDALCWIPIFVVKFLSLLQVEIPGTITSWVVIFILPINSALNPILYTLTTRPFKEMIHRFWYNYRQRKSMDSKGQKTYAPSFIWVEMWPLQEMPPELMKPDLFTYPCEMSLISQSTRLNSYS
#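 HEK293 cells stably expressing RXFP1, treated 30 min at 37C with compounds plus PDE4 inhibitor Ro 20174; cAMP measured by HTRF TR-FRET. Normalized to buffer and 29 nM porcine relaxin; EC50 by Hill fit.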
# RXFP1 antag: qHTS Assay for Antagonists of the Relaxin Receptor RXFP1; AID 1259400, 2018; activity change, negative = inhibition, % at 57.5 µM; Relaxin receptor 1 (Homo sapiens), Q9HBX9; 350,000 compounds, 0.59% hits; HEK293-RXFP1, relaxin-stimulated cAMP HTRF, 30 min; hits give low values;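 active means activity change of -60% or lower, but not beyond a set lower limit; inconclusive means change between -60% and -40%, or beyond the set limit; inactive means change above -40%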; further: on the % scale 0 is the no-effect control and ±100 the full control effect
# gsp agonist: qHTS for Agonist of gsp, the Etiologic Mutation Responsible for Fibrous Dysplasia/McCune-Albright Syndrome: qHTS; 340,000 compounds, 0.13% hits; gsp mutant cells, cAMP HTRF, 30 min; AID 624287, 2012; Potency, µM (series often up to 76.9 µM), inactives show at the top dose activation (cAMP increase), most hits filed as activators; active means well fitted activation curve with a large enough effect; inconclusive means small, poorly fitted or top-dose-only effect, or another doubt; inactive means no such curve, though single readings can be large or run the other way; cell line not stated here;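 further: phosphodiesterase inhibitor Ro 20-1724 added with compounds to block cAMP breakdown; potency means the concentration at half of the fitted maximal effect; nearly all actives have a fitted effect of over 60% in size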
#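 Cells stably selected in G418 were plated at 2000/well, grown 16-24 hr, then given compounds in DMSO with the PDE inhibitor […] (300 uM solution added) for 30 min at 37C; cAMP was read by HTRF.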
# * = called active by the depositor; ? = inconclusive; nt = no result given; [ ] = remark or other dose. Compounds with a hit are over-represented: about 0.9% of the library has one in this group of screens.
SMILES,gsp antag,RXFP1 ag,RXFP1 antag,gsp agonist
O=C1NC(=S)SC1=Cc1ccc(Cl)cc1,28µM*,nt,-19,22%
CC(C)c1nnc(NC(=O)c2nc(S(=O)(=O)Cc3ccccc3F)ncc2Cl)s1,?,2%,-28,-3%
N=C1N=C(N)c2cc3ccccc3cc21,nt,nt,-80*,nt
O=C(Nc1cccnc1)c1ccc(COc2ccccc2Br)o1,-14%,3%,14,-72%
O=c1cc2nc(-c3ccccc3)nc(SCc3cccc(Br)c3)n2[nH]1,nt,3%,nt,nt
CC(C)N(Cc1ccccc1)C(=O)COC(=O)c1cc(S(=O)(=O)N(C)C)ccc1N1CCCC1,-15%,nt,-75*,6%
CCOc1ccccc1NC(=O)c1nc(S(=O)(=O)Cc2cccc(C)c2)ncc1Cl,-24%,0%,-4,?
Cc1cccc(N2CCN(C(=O)C3CCN(C(=O)c4cc5sccc5n4C)CC3)CC2C)c1 (configuration not stated),nt,0%,-65*,nt
CCc1ccc(CNC(=O)CCCn2nc(C)n3ccnc3c2=O)cc1,7%,?,-6,16µM*
O=C(Nc1ccc2c(c1)OCO2)c1cccc(S(=O)(=O)N2CCCC2)c1,?,0%,17,?
O=C(O)C1Cc2ccccc2CN1C(=O)CSc1nnc2ccccn12 (configuration not stated),17%,35µM*,9,33%[15.4 µM]
COc1ccc(C(=O)CN2CCN(c3ncccn3)CC2)cc1,50µM*,3%,-1,37%
Cc1cc(OCC(=O)Nc2nc3c(s2)CCCC3)cc(C)c1Cl,nt,-3%,5,nt
CCCCOc1c(C(=O)Nc2ccccc2)nnn1-c1ccccc1,nt,1%,-87*,-31%[15.4 µM]
Cc1ccc(/C=N/NC(=O)C(C)Oc2ccccc2[N+](=O)[O-])s1 (configuration not stated),11µM*,3%,nt,-9%
COc1ccc2[nH]c3c(=O)n(CCCCC(=O)N4CCC(C(N)=O)CC4)c(=S)[nH]c3c2c1,-4%,2%,-95*,-3%
CCn1nc(C)c(CCN(C)C(=O)Nc2cc(Cl)c(OC)cc2OC)c1C,nt,0%,nt,nt
CCOC(=O)c1ccc(Nc2c(-c3ccc(O)cc3)nc3nc[nH]n23)cc1,nt,3%,3,nt
CC(C)N1CCC2(CC1)N=C(c1ccc3c(c1)OCO3)CC(c1cc(Cl)ccc1O)N2 (configuration not stated),-7%,0%,-67*,33%
Cc1ccccc1CCNC(=O)C1CCN(S(=O)(=O)c2ccc3c(ccn3C)c2)CC1,nt,-1%,-12,nt
O=S(=O)(c1cccc(C(F)(F)F)c1)N1CCC(Oc2ccc(-n3cnnn3)cc2)CC1,nt,-1%,-28,nt
O=C(Nc1sc2c(c1C(=O)O)CCC2)c1ccccc1,22µM*,1%,-6,2%
Cc1ccc(O)c(NC(=O)CCS(=O)(=O)c2nc(-c3cccs3)cc(C(F)(F)F)n2)c1,nt,6%,-30,nt
Cc1cc(O)c(C)c(C)c1O,nt,nt,26,nt
COc1ccccc1NC(=O)c1ccc(-c2nn(C)c(=O)c3ccccc23)cc1,40µM*,0%,-34,1%[15.4 µM]
SMILES,gsp antag,RXFP1 ag,RXFP1 antag,gsp agonist
CCCCC(=O)OC1=C(C(=O)c2ccccc2)N(CC)S(=O)(=O)c2ccccc21,nt,-1%,?,nt
Cc1cc(C(=O)CSc2nc3ccccc3c(=O)n2C)c(C)n1Cc1ccc2c(c1)OCO2,?,20µM*,-21,-10%
Cc1ccc(C(=O)NC(=S)Nc2nc(-c3cccc([N+](=O)[O-])c3)cs2)c(Cl)c1,7%,3%,-89*,-36%[15.4 µM]
Cc1ccc(NS(=O)(=O)c2c(C)nc3sccn3c2=O)cc1,4%,0%,-79*,-91%
CCOc1ccc(/C=C2\SC(=S)N(NS(=O)(=O)c3ccccc3)C2=O)cc1OC,-28%,-4%,-6,-5%
CCC1CN(C(=O)Nc2cccc(OC)c2)c2ccccc2O1 (configuration not stated),nt,0%,-24,nt
CCN(CC)C(=O)c1sc2c(c1C)c(=O)n(-c1ccc(Cl)c(Cl)c1)c(=O)n2Cc1ccccc1C#N,nt,-1%,-6,nt
c1csc(-c2nnc(NC3CCCCC3)c3ccccc23)c1,40µM*,-1%,-27,-9%
